# Tgondii IFNg = T. gondii growth inhibition under IFN-gamma; Toxoplasma gondii growth in IFN-gamma-treated host cells; hits give low values; activity change, negative = inhibition, % (test concentration not listed); 3.8% of 69,000 active; AID 1259416; in the data active means activity change below about -70%, passing the limit was not always enough;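 further: host cells are HeLa cells infected with Toxoplasma gondii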
# Starred values were filed as active, the others as inactive; i = inactive; ! = not confirmed by another sample. The full list was thinned out, with hits kept by preference.
SMILES,Tgondii IFNg
CN(C)c1ncc2c(n1)C1(CCN(Cc3cccnc3)C1)COC2 (stereo not given),3
NS(=O)(=O)c1ccc(CCNC(=O)c2cc3cccnc3n(Cc3ccc(F)cc3)c2=O)cc1,-88*
O=C(Nc1ccncc1)C(=O)c1cn(Cc2ccc(Cl)cc2)c2ccccc12,-78*
CC(=O)Nc1cccc(NC(=O)c2cc3cccnc3n(Cc3ccccc3F)c2=O)c1,81
O=C(NCc1ccc(F)cc1F)c1c(O)c2cccnc2n(Cc2ccccc2)c1=O,-104*
O=C(N[C@H]1CN2CCC1CC2)c1ccc(Cl)cc1,-23
CN1CCc2cc(O)cc3c2[C@H]1Cc1ccc(O)c(O)c1-3,-6
C=CCOCc1cncc2c1CCN(C1CCOC1)C2 (stereo not given),0
COc1ccccc1CCNC(=O)c1cc2cccnc2n(Cc2ccc(F)cc2)c1=O,-45
C[N+]1(C)CCc2cc3c(cc2C1[C@@H]1OC(=O)c2c1ccc1c2OCO1)OCO3 (stereo not given in full),-37
COc1ccc(C2=CCN(Cc3ccccc3)CC2)cc1OC,277
COCCN1CCN(c2ncccn2)Cc2ccc(C)nc21,-5
COc1ccccc1CN(CCN(C)C)C(=O)Cc1c(C)[nH]c(=O)[nH]c1=O,-12
O=C(c1ccco1)N1C2CCC1CNC2,40
c1ccc2c(C3=NCCCCN3)c[nH]c2c1,-5
O=C(Nc1ccc(C(F)(F)F)cc1)c1cc2cccnc2n(Cc2ccc(Cl)cc2)c1=O,-6
CN(C)C(=O)Oc1cc(=O)n(C)c2ccccc12,-21
C[C@]12CC[C@H]3[C@@H](CC[C@]4(O)C[C@@H](O)CC[C@]34C=O)[C@@]1(O)CC[C@@H]2C1=CC(=O)OC1,-63
c1ccc(CN2C[C@H]3OCCN(CC4CCCO4)[C@H]3C2)nc1 (stereo not given in full),38
O=C(C[C@H]1C[C@@H]2CNC[C@@H]2O1)NCc1cccs1,7
O=C(O)CN1C[C@@H]2C(NC(=O)c3ccno3)[C@H]2C1 (stereo not given in full),-29
Nc1nonc1CC(=O)N1CCCCC1CN1CCCCC1 (stereo not given),29
O=C(Nc1ccc(CC(=O)N2CCN3CCNC(=O)C3C2)cc1)C1CC1 (stereo not given),4
CN1CCC2(CCN(C(=O)c3ccc[nH]3)CC2)C1,-3
Cc1ccc(NC(=O)c2cc3cccnc3n(Cc3ccc(F)cc3)c2=O)cc1C,99
SMILES,Tgondii IFNg
CC(=O)OC1CN2CCC1CC2 (stereo not given),12
C[C@]12CCC3[C@@H](CC[C@@H]4C[C@H](O)CC[C@]34C)[C@@H]1CCC2=O (stereo not given in full),37
COc1ccc(N2C(=O)NC(=O)C3(Cc4cccc(F)c4N4CCC(c5ccccc5)CC43)C2=O)cc1 (stereo not given),-99*
CCNC(=O)[C@H]1O[C@@H](n2cnc3c(N)ncnc32)[C@H](O)[C@@H]1O,7
CC(=O)Nc1ccc(NC(=O)c2cc3cccnc3n(Cc3ccc(Cl)cc3)c2=O)cc1,61
CN(C)CCO[C@@H]1C[C@@H]2CN(c3ncc(F)cn3)CCN2C1,-7
CN(C)C(=O)Oc1c(-c2ccccc2)cn(Cc2ccccc2)c(=O)c1-c1ccccc1,-84*
CNC(=O)C[C@@H]1C[C@@H]2CN(Cc3ccncc3)C[C@H]2O1,-48
CC(C)CNC(=O)c1cc2cccnc2n(Cc2ccccc2)c1=O,-94*
COCCN1CCN(Cc2nccn2C)Cc2cccnc21,-26
Cn1nc(C(=O)Nc2cnc3n2CCCC3)c2ccccc21,4
C#C[C@]1(O)C=C[C@H]2[C@@H]3CCC4=CC(=O)CC[C@@H]4[C@H]3CC[C@@]21CC,-81*
CC(C)c1ccc(NC(=O)c2cc3cccnc3n(Cc3ccccc3)c2=O)cc1,150
O=C(O)c1cccnc1CN1CCCC(C(=O)c2ccccc2)C1 (stereo not given),-14
Cc1cccc(CN2CC[C@H]3CO[C@H](CNS(C)(=O)=O)[C@@H]3C2)n1,-2
CCN1C[C@]23CNC[C@@H](C[C@H]2S1(=O)=O)O3,26
O=C(Nc1ccc(Cl)cc1)c1cc2cccnc2n(Cc2ccc(F)cc2)c1=O,0
O=C1[C@H]2CCNC[C@H]2OCCN1c1ccccc1,4
COc1cc(C(=O)N[C@H]2c3ccccc3[C@@H]3CNC[C@H]32)ccn1,-7
Cc1cccc(OCC(=O)N2CCCN3CCC[C@H]3C2)c1C,2
CCS(=O)(=O)N1C[C@@H]2c3ccccc3CN[C@@H]2C1,4
COc1ccc(CNC(=O)c2cc3cccnc3n(Cc3ccc(F)cc3)c2=O)cc1,-43
CCN(C)c1ncc2c(c1C(=O)O)CCN(C1CCOC1)C2 (stereo not given),8
C=CCOC1C2CCC1N(Cc1ccccn1)CCO2 (stereo not given),-92*
CN1CCc2c(CNC(=O)c3nccn3C)cncc2C1,-6
